Some test systems named below: SK-MEL-2 melanoma; EKVX NSCLC; SN12C renal; UO-31 renal; TK-10 renal; ACHN renal; CAKI-1 renal; A498 renal; CCRF-CEM leukemia; MOLT-4 leukemia.
Holding throughout (experiment): NCI-60 one-dose screen, 48 h (100 = growth as untreated, 0 = no growth, -100 = all killed)
Holding throughout (details): 10 µM unless noted

The results in this text go back to PubChem BioAssay (NCI).

The panel holds about 83,000 compounds, 20% with a hit somewhere; the sample as a whole holds those more often.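 A percent growth of 40 corresponds to 60% growth inhibition; 0 means no net growth; -100 means all cells died. Active threshold: below 10.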 Values without a mark were called inactive. Calls of active or inactive are those of the source.

Take `CCOC(=O)c1ccc2[nH]c(O)c(C(=Nc3ccc(N(C)C(=O)CN4CCN(C)CC4)cc3)c3ccccc3)c2c1`: the growth was -59.2% (active) in the assay on SK-MEL-2 melanoma; -3.53% (active) in the assay with EKVX NSCLC; 11.4% in the assay with SN12C renal; -41.6% (active) in the assay on UO-31 renal; -70% (active) in the assay with TK-10 renal; 2.92% (active) in the assay with ACHN renal. The growth was -0.635% (active) with CAKI-1 renal, -59.9% (active) in the assay on A498 renal, 4.58% (active) in the assay with CCRF-CEM leukemia and -14% (active) in the assay on MOLT-4 leukemia.
`N#Cc1cccc(NC(=O)c2oc3ccccc3c2-c2cnn(-c3ccccc3)c2)c1`: the growth in the assay on SK-MEL-2 melanoma was 88.1% [50 µM]; in the assay on EKVX NSCLC, 76.5% [50 µM]; in the assay on SN12C renal it was 78.3% [50 µM]; in the assay on UO-31 renal, 59% [50 µM]; in the assay with TK-10 renal, 88.2% [50 µM]; in the assay on ACHN renal it was 80.6% [50 µM]. For the same compound, the growth in the assay on CAKI-1 renal is 63.2% [50 µM]; in the assay on A498 renal it was 89.5% [50 µM]; with CCRF-CEM leukemia it was -21.3% [50 µM] (active); with MOLT-4 leukemia, -5.03% [50 µM] (active).
With `O=C(Nn1c2c(sc1=Nc1ccccc1)C(=O)c1ccccc1C2=O)c1cc2ccc1CCc1ccc(cc1)CC2`, the growth in the assay with SK-MEL-2 melanoma is 75.2%; in the assay on EKVX NSCLC it was 70.4%; in the assay with SN12C renal it was 70.2%; in the assay with UO-31 renal it was 33.6%; in the assay with TK-10 renal it was 108%; in the assay with ACHN renal, 42.7%. The growth in the assay with CAKI-1 renal is 32.1%; in the assay with A498 renal, 93.7%; with CCRF-CEM leukemia, 79.8%; with MOLT-4 leukemia it was 83.3%.
`Nc1nc2c([nH]1)c1[nH]c3ccccc3c1c1[nH]c3ccccc3c21`: the growth in the assay on SK-MEL-2 melanoma was -23.5% (active); in the assay on EKVX NSCLC it was 73.5%; in the assay with SN12C renal it was 75.6%; in the assay on UO-31 renal, 62.9%; with TK-10 renal it was 91.4%; in the assay on ACHN renal, 59.1%. Also, the growth with CAKI-1 renal is 83.2%; in the assay on A498 renal, 134%; in the assay with CCRF-CEM leukemia it was -3.64% (active); with MOLT-4 leukemia it was -12.5% (active).
For the compound `COc1ccc(-c2nc(SCC(C)C)nc(N/N=C\c3ccc(F)cc3)c2C#N)cc1`, the growth is 104% with SK-MEL-2 melanoma; 93.9% in the assay on EKVX NSCLC; 78.6% with SN12C renal; 67.2% in the assay with UO-31 renal; 81.5% with TK-10 renal; 30.3% with ACHN renal. The growth in the assay on CAKI-1 renal is 91.1%; in the assay with A498 renal it was 74.4%; in the assay with CCRF-CEM leukemia, 82.3%; with MOLT-4 leukemia, 88.2%.
For the compound `Cc1ccc(C(C(N)=O)C(C(N)=O)c2ccccc2)cc1` (stereo not given), the growth with SK-MEL-2 melanoma is 105%; with EKVX NSCLC it was 113%; with SN12C renal, 112%; in the assay on UO-31 renal, 108%; in the assay on TK-10 renal, 101%; in the assay on ACHN renal, 115%. The growth in the assay on CAKI-1 renal was 101%; with A498 renal, 116%; in the assay on CCRF-CEM leukemia it was 93.4%; in the assay with MOLT-4 leukemia, 100%.
On to `COc1cccc([C@H]2c3[nH]c4ccccc4c3C[C@H]3C(=O)N(CCCCCCC(=O)NO)CC(=O)N23)c1`, for which the growth was 60.1% with SK-MEL-2 melanoma; 82.6% with EKVX NSCLC; 62.8% in the assay on SN12C renal; 62.5% in the assay with UO-31 renal; 87.6% in the assay on TK-10 renal; 69.1% with ACHN renal. For the same compound, the growth in the assay on CAKI-1 renal was 75.1%; in the assay with A498 renal, 75.6%; with CCRF-CEM leukemia, 14%; in the assay with MOLT-4 leukemia, 18.5%.
With `Cn1c(=O)c2c(nc(NC3=NS(=O)(=O)c4ccccc43)n2CC(=O)N2CCc3ccccc32)n(C)c1=O`, the growth with SK-MEL-2 melanoma is 106%; in the assay with EKVX NSCLC, 102%; in the assay on SN12C renal, 96.9%; with UO-31 renal, 75.9%; in the assay with TK-10 renal, 108%; in the assay with ACHN renal it was 102%. Moreover, the growth in the assay on CAKI-1 renal was 92.7%; in the assay with A498 renal it was 58.9%; with CCRF-CEM leukemia, 101%; in the assay on MOLT-4 leukemia, 112%.
Take `COc1ccc2c(O)c(/C=C3\N=Nc4ccccc43)oc2c1C[C@@H]1CCNC[C@H]1F`: the growth with SK-MEL-2 melanoma was 96.9%; in the assay with EKVX NSCLC it was 64.5%; in the assay on SN12C renal, 67.7%; in the assay on UO-31 renal, 50.5%; with TK-10 renal, 84.2%; with ACHN renal, 61.3%. The growth in the assay with CAKI-1 renal was 64.8%; in the assay with A498 renal, 57.9%; in the assay on CCRF-CEM leukemia, -16.3% (active); with MOLT-4 leukemia it was 68%.
With `CC(O)c1cnc(/C=C2\SC(=S)N(Cc3ccccc3)C2=O)s1` (stereo not given), the growth is 69.1% in the assay with SK-MEL-2 melanoma; 98.1% with EKVX NSCLC; 95.5% in the assay on SN12C renal; 93.5% in the assay with UO-31 renal; -18.5% (active) in the assay with TK-10 renal; 88.2% with ACHN renal. Further, the growth in the assay on CAKI-1 renal was 87.8%; in the assay with A498 renal it was 104%; in the assay with CCRF-CEM leukemia it was 18.8%; with MOLT-4 leukemia, 58.1%.
`COP(=O)(OC)C(C)(C)CC(=O)CC(C#N)(C#N)C(C#N)C#N`: the growth was 118% in the assay on SK-MEL-2 melanoma; 99.4% in the assay on EKVX NSCLC; 99.6% in the assay with SN12C renal; 85.1% in the assay with UO-31 renal; 104% in the assay on TK-10 renal; 100% in the assay on ACHN renal. Further, the growth was 96.4% in the assay with CAKI-1 renal, 121% in the assay with A498 renal, -30.3% (active) in the assay on CCRF-CEM leukemia and 104% in the assay with MOLT-4 leukemia.
As for `COc1cc(-c2nc(SCC(C)C)nc(Nc3cccc4ccccc34)c2C#N)cc(OC)c1OC`, the growth in the assay on SK-MEL-2 melanoma is 107%; with EKVX NSCLC it was 98.7%; in the assay on SN12C renal it was 92.6%; in the assay with UO-31 renal, 67.9%; in the assay with TK-10 renal, 128%; with ACHN renal, 98.4%. Besides, the growth is 68.5% in the assay with CAKI-1 renal, 74.3% in the assay on A498 renal, 75% in the assay with CCRF-CEM leukemia and 64.3% in the assay on MOLT-4 leukemia.
Take `CN(C)CCCn1c2c(c3ncccc3c1=O)C(=O)c1ccccc1-2`: the growth is 81.8% with SK-MEL-2 melanoma; 81.7% in the assay with EKVX NSCLC; 34.7% in the assay with SN12C renal; 32% in the assay on UO-31 renal; 52.3% in the assay with TK-10 renal; 15.2% with ACHN renal. Moreover, the growth was 52.7% with CAKI-1 renal, 57.5% with A498 renal, 50.4% with CCRF-CEM leukemia and 17.3% in the assay on MOLT-4 leukemia.
